Molecules are shown by their SMILES. Compounds without any hit were thinned out: in the full panel of roughly 83,000, 20% have a hit.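 Note: values are percent growth. 100 is the growth of untreated cells, values between 100 and 0 indicate rising inhibition; between -100 and 0 indicates cell death.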 Active and inactive are the calls of the source. The calls were made as follows: active = growth percent below 10; inactive = the rest.

This experiment concerns OVCAR-8 ovarian. Put plainly: NCI-60 one-dose screen, 48 h (100 = growth as untreated, 0 = no growth, -100 = all killed). To be noted: 10 µM.
As to `CCc1ccc(-c2ccc(-n3nc(C)c4c(N)nc(Cc5ccccc5)nc43)cc2)cc1`, the growth was 32.3% (inactive).

As to `O=C(Nc1ccc(F)cc1)c1cc2ccccc2cc1O`, the growth was 82.7% (inactive). The result for `Nc1nccc(OCCO)n1` reads 109% (inactive); that for `O=C(CCCCNC(=O)c1nc(-c2ccccc2)n(-c2ccccc2)n1)NO`, 51% (inactive).

As for `COc1cc(-c2nn(-c3ccc(NC(=O)NCCNS(=O)(=O)c4ccc(F)cc4)cc3)cc2-c2ccncc2)ccc1Cl`, the growth is 9.18% (active). Then `O=C(Nc1ccc2c(O)cc(S(=O)(=O)O)cc2c1)c1ccc([N+](=O)[O-])cc1`, with 88.9% (inactive); and `COC(=O)C1(O)NC(=C(C#N)C#N)C(C#N)=C1C(=O)c1ccc(OC)c(OC)c1` (centres undefined), with 92% (inactive); and `C=CCn1c(SCC(=O)Nc2ccc(C(=O)/C=C/c3ccc(OC)cc3)cc2)nnc1-c1ccc(OC)c(OC)c1`, with 79.8% (inactive). Regarding `COc1cc(NC(=O)Nc2cnc(Nc3ccc(N4CCOCC4)cc3)nc2Oc2cccc(OC)c2)cc(OC)c1`, the growth was -10.8% (active).

In the case of `O=C(CCl)Nc1ccc(Cc2ccc(NC(=O)CCl)cc2)cc1`, the growth was 0.481% (active).

With `Cc1cc(SCc2ccccc2)nc(N)n1`, the growth is 105% (inactive). On to `Cc1nn(-c2ccc(-c3ccc(OC(F)(F)F)cc3)cc2)c2nc(Cc3ccccc3)nc(N)c12`, for which the growth is 33% (inactive). The result for `O=C(Nc1nc(-c2ccccc2)nc2c1sc(=S)n2-c1ccccc1)C(F)(F)F` reads 86.6% (inactive); that for `O=C(CSc1nnc(-c2ccc(Cl)cc2)o1)Nc1ccc(C(=O)/C=C/c2ccc(Cl)cc2)cc1`, 100% (inactive).

For the origin of these results see PubChem BioAssay (NCI).
